Test results from the supplement of paper PMC12340641.

Key:
[1] = target: IKZF1 (dCK*-IKZF1 fusion in HEK293FT) (UniProt Q13422); assay: inhibition of IKZF1 HTRF signal (DMSO = 0%, pomalidomide 10 uM = 100%); higher = lower IKZF1 protein level; conditions: compound concentration: 5 uM, overnight (~20 h)
Outline: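 HEK293FT cells stably expressing a dCK*-IKZF1 fusion (2000/well, 384-well) were treated overnight at 37 °C with 5 μM compound in single wells. They were then lysed 30 min at room temperature, and lysate was incubated overnight with a commercial HTRF total-IKZF1 antibody kit. The time-resolved FRET ratio (665/620 nm) was background-subtracted. Percent inhibition of IKZF1 signal was normalised per plate to vehicle (0%) and a reference degrader (100%).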

HEK293FT dCK*-only = assay: relative growth in counter assay (no AraC = 100%, AraC + DMSO = 0%); higher = more growth rescue independent of IKZF1; conditions: compound concentration: 5 uM; AraC concentration: 0.3 uM; overnight pretreatment + 4 days AraC
Outline: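 In 384-well plates, 300 HEK293FT cells per well expressing an engineered kinase construct alone got 5 μM compound 2 h after seeding. After overnight at 37 °C, 0.3 μM nucleoside suicide substrate plus medium was applied for 4 days. Counting of Hoechst 33342-stained nuclei by imaging on day 5 was normalised per plate, with 100% for no-substrate wells and 0% for substrate plus vehicle.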

HEK293FT dCK*-IKZF1 = assay: relative growth recovery (pomalidomide 10 uM = 100%, DMSO = 0%); higher = more growth rescue (IKZF1 fusion degradation); conditions: compound concentration: 5 uM; AraC concentration: 0.3 uM; overnight pretreatment + 4 days AraC
Outline: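 HEK293FT cells stably expressing an engineered deoxycytidine kinase–IKZF1 fusion were seeded at 300 per well in 384-well plates and given 5 μM compound 2 h later. After overnight incubation at 37 °C, a nucleoside suicide substrate at 0.3 μM was added with medium for 4 days, and on day 5 Hoechst 33342-stained nuclei were counted by whole-well imaging. Growth recovery was normalised per plate between a reference degrader and vehicle, set to 100% and 0% respectively, and the values are means of duplicates run on different days.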

IKZF1 (dCK*-IKZF1 fusion in HEK293FT), sequence (Q13422 whole entry, looked up, the tested form may be a part): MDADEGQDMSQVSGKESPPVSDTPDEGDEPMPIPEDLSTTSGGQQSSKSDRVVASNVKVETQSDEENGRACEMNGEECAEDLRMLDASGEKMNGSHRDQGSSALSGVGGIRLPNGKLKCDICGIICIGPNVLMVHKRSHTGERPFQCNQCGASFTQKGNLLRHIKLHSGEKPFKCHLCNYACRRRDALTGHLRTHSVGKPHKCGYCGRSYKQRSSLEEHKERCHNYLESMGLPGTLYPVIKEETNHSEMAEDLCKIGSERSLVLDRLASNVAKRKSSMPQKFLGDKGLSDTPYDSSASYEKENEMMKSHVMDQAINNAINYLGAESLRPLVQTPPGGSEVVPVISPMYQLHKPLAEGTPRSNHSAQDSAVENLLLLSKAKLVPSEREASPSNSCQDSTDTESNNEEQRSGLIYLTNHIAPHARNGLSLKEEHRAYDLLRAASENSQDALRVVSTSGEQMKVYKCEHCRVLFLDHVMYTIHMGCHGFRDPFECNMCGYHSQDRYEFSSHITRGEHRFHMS

SMILES | inhibition of IKZF1 HTRF signal [1] | relative growth in counter assay (HEK293FT dCK*-only) | relative growth recovery (HEK293FT dCK*-IKZF1)
O=c1n(Cl)c(=O)n(Cl)c(=O)n1Cl | -9.26% | -2.72% | -1.44%
N#Cc1cn([C@@H]2O[C@H](CO)[C@@H](O)[C@H]2O)c2ncnc(N)c12 [toyocamycin] | 44.4% | -34.2% | -12.9%
N#Cc1nn(-c2c(Cl)cc(C(F)(F)F)cc2Cl)c(N)c1S(=O)C(F)(F)F (stereo unspecified) | -50.9% | 7.45% | -1.52%
O=c1[nH]c2ccccc2n1C1CCN(CCCC(c2ccc(F)cc2)c2ccc(F)cc2)CC1 | -18.9% | 3.23% | 5.47%
c1ccc(CCCN2CCN(CCOC(c3ccccc3)c3ccccc3)CC2)cc1 | -28.8% | -4.09% | 3.4%
C[C@@]12C(=O)OC(=O)[C@]1(C)[C@H]1CC[C@@H]2O1 [cantharidin] | 15.8% | 3.7% | -4.16%
CCOc1ccccc1-n1c(C(C)N2CCN(C(=O)COc3ccc(Cl)cc3)CC2)nc2ccccc2c1=O (stereo unspecified) [Erastin] | -51.3% | -4.63% | -1.44%
O=C(Nc1ccc(Br)cc1)c1cc(Br)cc(Br)c1O [tribomsalan] | 13.9% | -2.64% | -2.67%
Clc1ccc(N2CCN(Cc3c[nH]c4ncccc34)CC2)cc1 | -41.5% | 6.88% | 2.15%
COc1cc2c(c(OC)c1OC)-c1ccc(OC)c(=O)cc1[C@@H](NC(C)=O)CC2 | -16.1% | -34.4% | -11.6%
Clc1ccccc1C(c1ccccc1)(c1ccccc1)n1cccn1 | -25.1% | 1.96% | -1.69%
CC(Cc1ccccc1)NCCC(c1ccccc1)c1ccccc1 (stereo unspecified) [prenylamine] | -23.8% | 9.26% | -0.73%
C[C@@H]1C[C@@H]([C@H](O)CC2CC(=O)NC(=O)C2)C(=O)[C@@H](C)C1 | 79.8% | -33.1% | -12%
CC(=O)OC[C@]12CCC(C)=C[C@H]1O[C@@H]1[C@H](O)[C@@H](OC(C)=O)[C@@]2(C)[C@@]12CO2 [Diacetoxyscirpenol] | 93.3% | -34.2% | -12.7%
C[C@]12CCC3C(CC[C@]4(O)C[C@@H](O)CC[C@]34C=O)[C@@]1(O)CCC2C1=CC(=O)OC1 (stereo partly specified) [Strophantidin] | 74.7% | -32.9% | -11.4%
O=[N+]([O-])c1ccc(Cl)c([N+](=O)[O-])c1 [2,4-dinitrochlorobenzene] | 7.2% | -34.1% | -12.8%
O=C(N/N=C/c1ccc([N+](=O)[O-])o1)c1cc([N+](=O)[O-])cc([N+](=O)[O-])c1O | 2.89% | -3.38% | -2.9%
CC[C@@]1(O)C(=O)OCc2c1cc1n(c2=O)Cc2cc3ccccc3nc2-1 [camptothecin] | -10.9% | -34.5% | -12.9%
N=C(Nc1ccccc1)Nc1ccccc1 [diphenylguanidine] | -55.9% | -6.47% | -1.17%
C[C@@]1(CO)[C@H](O)CC[C@@]2(C)[C@H]1CC[C@H]1C[C@@H]3C[C@@]12CC[C@]3(O)CO [Aphidicolin] | -14.2% | -34.1% | -12.3%
CC[C@@]1(C2O[C@@H](C3O[C@@](O)(CO)[C@H](C)C[C@@H]3C)C[C@@H]2C)CC[C@H]([C@]2(C)CC[C@]3(C[C@H](O)[C@@H](C)[C@@H]([C@@H](C)[C@@H](OC)[C@H](C)C(=O)O)O3)O2)O1 (stereo partly specified) | 9.03% | -4.55% | -0.68%
COc1cc([C@@H]2c3cc4c(cc3[C@H](O)[C@H]3COC(=O)C23)OCO4)cc(OC)c1OC (stereo partly specified) [Podofilox] | 49.2% | -34% | -12.1%
O=[N+]([O-])/C=C/c1ccc2c(c1)OCO2 | -44.2% | -33.6% | -13.1%
Cc1cc(C(C#N)c2ccc(Cl)cc2)c(Cl)cc1NC(=O)c1cc(I)cc(I)c1O (stereo unspecified) | -5.04% | -3.81% | -0.555%
Clc1ccc(C(OCCN2CCCCC2)c2ccccc2)cc1 (stereo unspecified) | -26.4% | -4.94% | -0.525%
c1ccc2c(c1)Nc1ccccc1S2 | -13.2% | -0.21% | 0.68%
c1ccc2c(c1)sc1ccccc12 | -33.1% | -4.73% | 1.72%
